According to the supplement of paper PMC6555819:

Experiments:
Test in all cases: PBM binding z-score (relative to random genomic background probes); higher = stronger binding; sequences stand for … in GC…GCGATTGACAGCGTAGAATGAAGG
[1] = tested on: RARb homodimer (NR concentration 270 nM)
In short: (§1)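 Random background probes are the reference for binding z-scores. These scores derive from regression-normalized fluorescence on custom Agilent 4×180K protein-binding microarrays incubated 1 h with ligand-free nuclear receptor dimers. Binding was detected with antibodies against each partner (one per run).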

[2] = tested on: RARg:RXRa (NR concentration 270 nM, RXRa partner concentration 90 nM)
In short: as §1

[3] = tested on: RARg homodimer (NR concentration 270 nM)
In short: as §1

[4] = tested on: RXRa DBDmut IVT, anti-RXR (DBD mutation: RXRa K156A/R161A, NR concentration 90 nM)
In short: as §1

[5] = tested on: RXRa homodimer (NR concentration 180 nM)
In short: as §1

[6] = tested on: THRa:RXRa (NR concentration 90 nM, RXRa partner concentration 90 nM)
In short: as §1

[7] = tested on: THRa homodimer (NR concentration 90 nM)
In short: as §1

[8] = tested on: VDR homodimer (NR concentration 270 nM)
In short: as §1

Sequence	PBM binding z-score [1]	PBM binding z-score [2]	PBM binding z-score [3]	PBM binding z-score [4]	PBM binding z-score [5]	PBM binding z-score [6]	PBM binding z-score [7]	PBM binding z-score [8]
GTACCAGGGTGAATAGGTCGTTGATGAGTAGGCG	1.54	2.21	0.988	-0.386	2	1.21	0.463	0.626
ATCTCTAGGTAAAGATAGATCAGTGAATGCAAAT	-0.493	0.264	0.561	-0.154	-0.137	0.0339	-0.214	-0.0693
GCTATTAGTTGATAGGGCAACCGAATGATTCTCG	0.604	0.208	0.649	0.36	0.26	-0.111	-0.518	0.0585
CGAACTAGGTCAGCCAGGACAGTGAATACATTGA	2.65	3.04	4.54	1.2	1.54	3.12	1.45	0.353
CCTAGCAGGCCTATCTGGGTCACTCAAGGCTTGA	1.68	0.716	0.616	-0.488	0.644	2.3	0.219	-0.239
TCTTGTAGATCAACAGGAGGTTAAGAACGATCGA	0.615	0.992	0.377	0.686	0.967	0.923	-0.518	-0.0634
CCTCGGACGACAACAGGAGGTCAGAGCTGCCAGA	2.97	1.95	1.99	-0.432	1.84	1.92	0.602	0.934
ATCTCTAGGTAAATATAGTTCAGTGAATGCAAAT	1.1	1.03	1.14	0.551	0.623	1.05	0.0877	1.2
AGAACGAGGGCACCCTGAGTTGATAGCAGAGTAG	0.823	1.54	1.76	1.42	1.14	1.59	-0.12	1.36
AGTCAAAGTTCAGGACGAGGTAACGTACAGCACG	3.47	4.77	4.74	2.99	2.92	3.9	1.82	2.1
TATACAGGGTCAAAGGCCAGAGCACGAATGTCGA	3.57	5.66	5.23	3.1	6.87	3.46	0.672	2.9
CCTACTGGGCCATCAGGTCATTGAAATCAACGTT	2.46	1.85	2.14	0.155	1.18	3.07	2.88	1.02
TCGAGTAGGTTGCCAATGGGGCATTCAGCTTTCT	-0.36	-0.509	-0.841	0.244	-0.482	-0.51	-0.951	-0.846
CCTACTGTGCCAAGGTCATTGATCAGTCAAAGCA	3.73	3.88	3.24	2.18	3.4	3.68	3.43	3.63
TCTGCTGGGTCAGTTGGTCAGCTAACGAGCTGCC	2.12	2.77	2.99	0.212	1.06	0.669	-0.537	-0.562
TCGAGCAGGTTACCAATGGGGCATTCAGCTTTCT	0.557	1.36	0.389	-0.436	0.616	0.235	-0.786	-0.843
CGTCCAAGGTCAGAGGGGTCAGTGAATGCCGAGT	5.33	6.54	7.18	3.32	6.41	4.28	2.82	5.91
TAGCCTTGGTCATTGGGCCAGTATAGTACGCATC	0.501	0.238	0.477	-0.637	0.0749	-0.206	-0.231	-0.72
CCAGACAGGTGAAAGGTAACGCAGTCTGGTACGC	1.03	1.46	0.723	-0.16	2.42	1.08	-0.07	-0.146
CATACAGGGTCAGCTAGCCCAGAGTAGGGACGGC	3.08	4.59	4.82	1.69	4.46	2.82	0.68	0.999
CGAACTAGGTCAGAACAGGACAGTCAAGGATGAT	2.26	2.65	3.09	0.873	1.35	3.42	0.288	0.29
CCGACTGGGACAAAGGTTACCATACTCAGTACGA	1.88	2.42	1.43	0.478	2.21	1.75	0.208	-0.0207
ATCGAAAGCTCGAAGGTGAGTATACCCACCCGAA	-0.378	-0.032	0.202	-1.19	0.158	-0.167	-1.04	-0.249
CCTAGCAGGCCAGGGTCACTCGAGCATTTCGCTT	2.57	3.06	2.18	0.188	3.57	2.83	0.909	1.33
ATCTCTAGGTAACCAAGTTCAGAGAATGCCGAAC	1.48	0.849	1.13	0.821	0.723	1.46	0.471	2.7
TCATATATGTAAAAGGTGAAAGTCGGTGTGGTAA	1.67	1.18	0.788	1.48	1.79	1.36	0.104	0.0436
ATCGAAAGGTCGCGAGGTGAGTATACAGAAAGGC	3.4	5.11	4.94	0.903	5.7	3.45	0.86	0.971
CGTCCAAGATCAGCAGGTCAGTGAAAGCGACGTG	2.09	1.01	1.51	0.253	0.844	1.11	0.018	0.137
